# Data taken from PubChem BioAssay (NCATS).
# Results filed as inconclusive are left out. A call without a number means that no potency is given here. Some compounds were tested as several samples or in several runs, with calls that do not always agree. The source made the active and inactive calls. Unless noted, calls follow the shape of the dose curve; as a rule, active = well fitted curve in the direction sought with a large enough effect; inconclusive = small, poorly fitted or top-dose-only effect, or another doubt; inactive = no such curve, though single readings can be large; an effect the other way counts as inactive or inconclusive.
# What was measured:
# [1] = qHTS Assay for Identification of Small Molecule Agonists for Hypoxia Response Element Signaling Pathway (AID 914; active = well fitted activation curve with a large enough effect in the signal ratio, with a control signal flat, not every such curve was filed as active; the % refers to the signal ratio; also: potency is read from the fitted curve at half-maximal effect); conditions: ME-180 (cervical carcinoma) HRE-bla reporter, beta-lactamase ratio, CoCl2, 17 h; activation: stronger effect = higher value
# How it was run: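 HRE-bla ME-180 assay for agonist-like enhancement of an EC50 CoCl2 stimulus: 17 h at 37 degrees Celsius, CCF4 for 2.5 h, ratiometric 460/530 nm signal converted to %Activity and fitted to AC50.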
# [2] = molecular target: DNA dC->dU-editing enzyme APOBEC-3G (Homo sapiens) (UniProt Q9HC16); test: qHTS for inhibitors of Vif-A3G interactions: Validation (AID 588379)
# How it was run: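 HeLa cells stably expressing Vif and A3G-eYFP, 700 cells/well, incubated overnight at 37 deg C, then exposed to compound overnight at 37 deg C. Inhibition of Vif-mediated degradation read as increased yellow fluorescence (Ex 488/Em 500-530) by laser-scanning cytometry.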
# [3] = molecular target: Cytochrome P450 2C9 (Homo sapiens) (UniProt P11712); test: qHTS Assay for Inhibitors and Substrates of Cytochrome P450 2C9 (AID 883); also: nearly all actives have a fitted effect of over 60% in size; also: potency is read from the fitted curve at half-maximal effect
# How it was run: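 Human CYP2C9 (10nM) with Luciferin-H at 100uM (its KM) in 25mM KPO4; compound preincubated 10 min at 37C, then NADPH regeneration for 60 min at 37C. Luciferin read by luminescence after detection reagent; normalized to 57uM sulphaphenazole as full inhibition.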
# [4] = molecular target: Rap guanine nucleotide exchange factor 3 (Homo sapiens) (UniProt O95398); test: Confirmatory qHTS for antagonist of cAMP-regulated guanine nucleotide exchange factor 3 (EPAC1) (AID 1645880); also: nearly all actives have a fitted effect of over 55% in size; also: potency is read from the fitted curve at half-maximal effect
# How it was run: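 Nucleotide exchange uses 100 nM EPAC1, 250 nM RAP1B-BODIPY-GDP and 50 uM GDP, with compounds in a concentration-titration series. After 5 min at room temperature, fluorescence (480 nm ex/540 nm em) is read every 5 min for 30 min. Data are normalized to control ATA and DMSO.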
# [5] = molecular target: Rap guanine nucleotide exchange factor 4 (Homo sapiens) (UniProt Q8WZA2); test: Confirmatory qHTS for agonist of cAMP-regulated guanine nucleotide exchange factor 4 (EPAC2) (AID 1645884);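 also: nucleotide exchange releases bodipy-GDP from Rap1 and this lowers its fluorescence; nearly all actives have a fitted effect of over 65% in size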
# [6] = molecular target: Rap guanine nucleotide exchange factor 4 (Homo sapiens) (UniProt Q8WZA2); test: Confirmatory qHTS for antagonist of cAMP-regulated guanine nucleotide exchange factor 4 (EPAC2) (AID 1645885); also: nearly all actives have a fitted effect of over 25% in size; also: potency is read from the fitted curve at half-maximal effect
# [7] = molecular target: Cytochrome P450 2D6 (Homo sapiens) (UniProt P10635); test: qHTS Assay for Inhibitors and Substrates of Cytochrome P450 2D6 (AID 891); also: nearly all actives have a fitted effect of over 60% in size; also: potency is read from the fitted curve at half-maximal effect;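 as to activity change, negative = inhibition: luciferin methyl ether substrate demethylated by CYP2D6 with NADPH regeneration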
# How it was run: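 Human CYP2D6 (5 nM) with 30 uM Luciferin-ME EGE (at Km) in 100 mM KPO4, compound preincubated 10 min, then NADPH regeneration system for 60 min at room temperature. Luciferin read by luminescence; normalized to 1.43 uM quinidine.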
# [8] = molecular target: Cytochrome P450 2C19 (Homo sapiens) (UniProt P33261); test: qHTS Assay for Inhibitors and Substrates of Cytochrome P450 2C19 (AID 899); also: nearly all actives have a fitted effect of over 60% in size; also: potency is read from the fitted curve at half-maximal effect
# How it was run: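 5 nM human CYP2C19 with 10uM Luciferin-H EGE (at KM) in 50mM KPO4, compound preincubated 10 min at 37C, then NADPH regeneration for 60 min at 37C. Luciferin read by luminescence after detection reagent; normalized to 57uM ketoconazole as full inhibition.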
# [9] = molecular target: DNA repair nuclease/redox regulator APEX1 (Homo sapiens) (UniProt P27695); test: qHTS Validation Assay for Inhibitors of the Human Apurinic/apyrimidinic Endonuclease 1 (APE1) (AID 1705;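 also: TAMRA fluorescence gain over two minutes as APE1 cuts a quenched THF abasic duplex; series mostly up to about 57 µM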)
# How it was run: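 Read-out: TAMRA fluorescence (525 nm ex, 598 nm em) from cleavage of a quenched THF abasic-site duplex, 50 nM final; activity taken as intensity change between third and first of three reads 60 s apart.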
# [10] = Counterscreen for APE1 Inhibitors: Fluorescent Dye Displacement Validation Assay (AID 1707)
# How it was run: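 Assay buffer: Tris-HCl pH7.5 with 50mM NaCl, 2 mM MgCl2, 0.01% Tween-20. Dye 250 nM, duplex 50 nM final. Readout: decrease in ThO endpoint fluorescence, 480 nm excitation, 540 nm emission.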
# [11] = qHTS for differential inhibitors of proliferation of Plasmodium falciparum line 3D7 (AID 1876); also: potency is read from the fitted curve at half-maximal effect
# [12] = qHTS for differential inhibitors of proliferation of Plasmodium falciparum line Dd2 (AID 1882); conditions: Potency: Plasmodium falciparum Dd2 proliferation inhibition; also: nearly all actives have a fitted effect of over 65% in size; also: potency is read from the fitted curve at half-maximal effect; as to activity change, negative = inhibition: series mostly up to about 29 µM
# How it was run: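 Dd2-infected erythrocytes (0.3% parasitemia, 2.5% hematocrit final) incubated with compound 72 h at 37 C, 5% CO2; lysed with saponin/Triton buffer containing SYBR Green I, incubated overnight in the dark, then read by fluorescence (485/535 nm). Normalized to 0.29 uM artemisinin and DMSO.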
# [13] = qHTS for differential inhibitors of proliferation of Plasmodium falciparum line W2 (AID 1883); conditions: Potency: Plasmodium falciparum W2 proliferation inhibition;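 also: potency is read from the fitted curve at half-maximal effect; parasites grown with compound for 72 h before lysis and staining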
# [14] = qHTS for differential inhibitors of proliferation of Plasmodium falciparum line HB3 (AID 1886); conditions: Potency: Plasmodium falciparum HB3 proliferation inhibition;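 also: potency is read from the fitted curve at half-maximal effect; parasites grown with compound for 72 h before SYBR Green readout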
# [15] = molecular target: ATP-dependent DNA helicase Q1 (Homo sapiens) (UniProt P46063); test: qHTS Validation Assay for Inhibitors of RecQ-Like Dna Helicase 1 (RECQ1) (AID 2353)
# How it was run: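 50 nM RECQ1T1 preincubated 15 min with compound in Tris pH 8.0 buffer with MgCl2, DTT, Tween-20 and 2.5 ug/ml poly(dI-dC); started with 200 nM TAMRA/BHQ-2 forked duplex and 2 mM ATP. Unwinding read as fluorescence (525/598 nm), two reads 2 h apart.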
# [16] = molecular target: M-phase phosphoprotein 8 (Homo sapiens) (UniProt Q99549); test: qHTS Validation Assay for Inhibitors for MPP8 Chromodomain Interactions with Methylated Histone Tails (AID 488949); also: nearly all actives have a fitted effect of over 55% in size; also: potency is read from the fitted curve at half-maximal effect;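 as to activity change, negative = inhibition: AlphaScreen signal from MPP8 chromodomain bound to biotinylated H3K9me3 peptide; top concentration of the series differs between compounds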
# How it was run: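 AlphaScreen read-out: streptavidin donor and nickel chelate acceptor beads (final 10 ug/mL), 30 min in the dark at RT. Complex of 50 nM MPP8 and 50 nM b-H3(1-18)K9me3 peptide had been exposed to compounds for 30 min beforehand.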
# [17] = molecular target: Transient receptor potential cation channel subfamily V member 1 (Homo sapiens) (UniProt Q8NER1); test: HTS Assay for Compounds that Act as Enhancers of the Vanilloid Receptor 1 (AID 488979)
# How it was run: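 TRPV1 cells loaded with Fluo-8 calcium dye; compound added and Ca2+ signal (ex 480/em 520 nm) followed 3 min, then capsaicin at EC20 added and read 2 more min to detect enhancement.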
# [18] = molecular target: Thyrotropin-releasing hormone receptor (Homo sapiens) (UniProt P34981); test: qHTS for Small Molecule Agonists and Allosteric Enhancers of Human TRH Receptor: Validation Screen for Agonists (AID 493127;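 active = calcium activation more than 3 SD above the typical response in the agonist read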); conditions: TRH receptor agonist cell assay; at 2 µM; stronger effect = higher value
# How it was run: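 TRHR cells loaded with fluo-8 calcium dye; FDSS kinetic fluorescence (Ex 480/Em 530) read at 1 s/cycle after 23 nL compound addition. Agonist-mode calcium response recorded before the 10 nM TRH (EC20) addition.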
# [19] = molecular target: Galactokinase (Homo sapiens) (UniProt P51570); test: qHTS Validation Assay for Inhibitors of Human Galactokinase (GALK) (AID 493189)
# How it was run: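 Luminescence from leftover ATP (Kinase-Glo Plus, 10 min) served as read-out after a 1 h room-temperature reaction of 5 nM GALK, 100 uM galactose and 35 uM ATP at pH8.0.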
# [20] = molecular target: Voltage-gated inwardly rectifying potassium channel KCNH2 (Homo sapiens) (UniProt Q12809); test: qHTS Assay for Small Molecule Inhibitors of the Human hERG Channel Activity (AID 588834);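 also: lower thallium flux fluorescence means stronger hERG block; nearly all actives have a fitted effect of over 50% in size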; also: potency is read from the fitted curve at half-maximal effect; as to activity change, negative = inhibition: top concentration of the series differs between compounds
# How it was run: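 Concentration-response qHTS measuring drop in thallium-sensitive dye signal. U2OS cells carrying BacMam hERG; compound exposure ~10 min, then stimulation buffer and 2 min read at 1 sec intervals.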
# Rap guanine nucleotide exchange factor 4 (Homo sapiens), sequence (Q8WZA2 whole entry, looked up): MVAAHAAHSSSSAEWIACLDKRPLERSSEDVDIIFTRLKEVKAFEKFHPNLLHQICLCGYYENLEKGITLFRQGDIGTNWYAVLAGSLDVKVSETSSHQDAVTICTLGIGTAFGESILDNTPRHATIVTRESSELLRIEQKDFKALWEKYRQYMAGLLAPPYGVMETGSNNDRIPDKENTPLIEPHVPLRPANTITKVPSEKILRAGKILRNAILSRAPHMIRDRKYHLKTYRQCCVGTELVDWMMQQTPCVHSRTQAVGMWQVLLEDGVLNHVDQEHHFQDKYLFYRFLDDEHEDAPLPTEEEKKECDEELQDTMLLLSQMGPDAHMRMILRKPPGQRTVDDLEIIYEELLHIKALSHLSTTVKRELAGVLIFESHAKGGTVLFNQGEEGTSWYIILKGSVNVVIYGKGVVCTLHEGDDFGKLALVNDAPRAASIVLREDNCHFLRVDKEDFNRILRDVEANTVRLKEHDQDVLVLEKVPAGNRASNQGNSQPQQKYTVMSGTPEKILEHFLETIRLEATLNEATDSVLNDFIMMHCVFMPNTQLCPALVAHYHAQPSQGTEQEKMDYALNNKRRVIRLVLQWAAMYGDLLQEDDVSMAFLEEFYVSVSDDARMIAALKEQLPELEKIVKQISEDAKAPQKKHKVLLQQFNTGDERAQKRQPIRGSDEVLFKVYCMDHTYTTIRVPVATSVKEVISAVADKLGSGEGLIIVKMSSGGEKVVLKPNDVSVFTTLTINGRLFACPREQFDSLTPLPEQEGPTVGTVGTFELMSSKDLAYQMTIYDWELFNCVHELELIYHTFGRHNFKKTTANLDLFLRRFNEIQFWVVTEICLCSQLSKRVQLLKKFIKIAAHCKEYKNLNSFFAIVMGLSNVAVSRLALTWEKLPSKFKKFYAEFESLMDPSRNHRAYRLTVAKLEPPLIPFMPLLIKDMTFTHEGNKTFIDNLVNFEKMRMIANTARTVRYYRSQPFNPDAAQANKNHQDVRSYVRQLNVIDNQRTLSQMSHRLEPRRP
# DNA dC->dU-editing enzyme APOBEC-3G (Homo sapiens), sequence (Q9HC16 whole entry, looked up): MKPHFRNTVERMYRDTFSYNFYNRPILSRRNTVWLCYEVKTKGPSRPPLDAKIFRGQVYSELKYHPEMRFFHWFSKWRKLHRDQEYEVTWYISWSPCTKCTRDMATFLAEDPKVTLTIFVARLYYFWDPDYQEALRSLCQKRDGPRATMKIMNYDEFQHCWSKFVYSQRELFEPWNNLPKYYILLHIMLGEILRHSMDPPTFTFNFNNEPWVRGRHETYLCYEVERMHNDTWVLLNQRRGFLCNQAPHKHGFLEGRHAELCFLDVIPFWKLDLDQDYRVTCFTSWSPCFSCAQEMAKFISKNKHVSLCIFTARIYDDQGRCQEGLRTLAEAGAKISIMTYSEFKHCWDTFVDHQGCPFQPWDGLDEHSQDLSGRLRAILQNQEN
# ATP-dependent DNA helicase Q1 (Homo sapiens), sequence (P46063 whole entry, looked up): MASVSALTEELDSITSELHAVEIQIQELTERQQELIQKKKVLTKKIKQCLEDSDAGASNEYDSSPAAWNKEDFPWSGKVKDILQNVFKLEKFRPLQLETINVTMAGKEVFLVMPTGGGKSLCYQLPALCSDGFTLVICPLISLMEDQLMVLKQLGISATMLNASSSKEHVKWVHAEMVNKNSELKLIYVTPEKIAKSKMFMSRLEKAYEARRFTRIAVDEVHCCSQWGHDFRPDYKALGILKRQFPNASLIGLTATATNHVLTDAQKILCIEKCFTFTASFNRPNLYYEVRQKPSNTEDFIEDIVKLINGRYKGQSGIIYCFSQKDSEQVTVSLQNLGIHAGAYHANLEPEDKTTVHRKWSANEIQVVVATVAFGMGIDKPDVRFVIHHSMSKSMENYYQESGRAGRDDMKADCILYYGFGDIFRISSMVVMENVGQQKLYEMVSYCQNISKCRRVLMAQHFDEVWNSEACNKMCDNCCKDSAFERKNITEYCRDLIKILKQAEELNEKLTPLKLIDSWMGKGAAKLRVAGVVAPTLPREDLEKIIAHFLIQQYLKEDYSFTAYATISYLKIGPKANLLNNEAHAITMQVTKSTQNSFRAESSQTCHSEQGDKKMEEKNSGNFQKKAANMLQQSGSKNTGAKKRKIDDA
# Thyrotropin-releasing hormone receptor (Homo sapiens), sequence (P34981 whole entry, looked up): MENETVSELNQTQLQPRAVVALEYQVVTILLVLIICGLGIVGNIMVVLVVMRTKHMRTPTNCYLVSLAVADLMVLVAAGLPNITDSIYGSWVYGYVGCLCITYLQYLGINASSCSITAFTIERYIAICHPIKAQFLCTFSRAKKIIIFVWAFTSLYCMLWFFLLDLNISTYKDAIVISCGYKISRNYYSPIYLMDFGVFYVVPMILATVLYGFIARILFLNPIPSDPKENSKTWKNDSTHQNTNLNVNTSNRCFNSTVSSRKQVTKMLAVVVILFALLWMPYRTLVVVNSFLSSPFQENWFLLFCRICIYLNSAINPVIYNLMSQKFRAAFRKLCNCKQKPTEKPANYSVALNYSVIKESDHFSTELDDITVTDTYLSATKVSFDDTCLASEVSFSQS
# Cytochrome P450 2C19 (Homo sapiens), sequence (P33261 whole entry, looked up): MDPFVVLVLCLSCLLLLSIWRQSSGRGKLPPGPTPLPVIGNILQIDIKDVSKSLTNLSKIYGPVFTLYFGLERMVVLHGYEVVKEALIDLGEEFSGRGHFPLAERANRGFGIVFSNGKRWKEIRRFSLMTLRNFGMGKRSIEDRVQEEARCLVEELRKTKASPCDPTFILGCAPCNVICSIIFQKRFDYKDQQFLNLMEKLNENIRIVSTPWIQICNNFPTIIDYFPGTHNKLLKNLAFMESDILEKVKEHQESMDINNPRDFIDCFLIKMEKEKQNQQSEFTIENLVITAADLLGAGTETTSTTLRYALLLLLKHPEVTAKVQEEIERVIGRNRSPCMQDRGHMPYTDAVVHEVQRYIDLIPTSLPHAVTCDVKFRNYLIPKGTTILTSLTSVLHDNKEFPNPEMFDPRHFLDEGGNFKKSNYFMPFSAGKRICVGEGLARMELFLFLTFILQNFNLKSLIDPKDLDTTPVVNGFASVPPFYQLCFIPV
# DNA repair nuclease/redox regulator APEX1 (Homo sapiens), sequence (P27695 whole entry, looked up): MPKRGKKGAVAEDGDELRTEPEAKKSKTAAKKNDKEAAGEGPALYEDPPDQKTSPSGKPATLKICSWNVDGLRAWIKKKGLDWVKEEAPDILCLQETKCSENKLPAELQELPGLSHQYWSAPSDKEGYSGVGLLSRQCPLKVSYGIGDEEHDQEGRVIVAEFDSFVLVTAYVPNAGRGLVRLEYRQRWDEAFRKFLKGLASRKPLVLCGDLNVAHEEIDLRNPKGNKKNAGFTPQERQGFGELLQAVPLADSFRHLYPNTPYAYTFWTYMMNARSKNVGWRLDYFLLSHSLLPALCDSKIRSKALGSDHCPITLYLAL
# Rap guanine nucleotide exchange factor 3 (Homo sapiens), sequence (O95398 whole entry, looked up): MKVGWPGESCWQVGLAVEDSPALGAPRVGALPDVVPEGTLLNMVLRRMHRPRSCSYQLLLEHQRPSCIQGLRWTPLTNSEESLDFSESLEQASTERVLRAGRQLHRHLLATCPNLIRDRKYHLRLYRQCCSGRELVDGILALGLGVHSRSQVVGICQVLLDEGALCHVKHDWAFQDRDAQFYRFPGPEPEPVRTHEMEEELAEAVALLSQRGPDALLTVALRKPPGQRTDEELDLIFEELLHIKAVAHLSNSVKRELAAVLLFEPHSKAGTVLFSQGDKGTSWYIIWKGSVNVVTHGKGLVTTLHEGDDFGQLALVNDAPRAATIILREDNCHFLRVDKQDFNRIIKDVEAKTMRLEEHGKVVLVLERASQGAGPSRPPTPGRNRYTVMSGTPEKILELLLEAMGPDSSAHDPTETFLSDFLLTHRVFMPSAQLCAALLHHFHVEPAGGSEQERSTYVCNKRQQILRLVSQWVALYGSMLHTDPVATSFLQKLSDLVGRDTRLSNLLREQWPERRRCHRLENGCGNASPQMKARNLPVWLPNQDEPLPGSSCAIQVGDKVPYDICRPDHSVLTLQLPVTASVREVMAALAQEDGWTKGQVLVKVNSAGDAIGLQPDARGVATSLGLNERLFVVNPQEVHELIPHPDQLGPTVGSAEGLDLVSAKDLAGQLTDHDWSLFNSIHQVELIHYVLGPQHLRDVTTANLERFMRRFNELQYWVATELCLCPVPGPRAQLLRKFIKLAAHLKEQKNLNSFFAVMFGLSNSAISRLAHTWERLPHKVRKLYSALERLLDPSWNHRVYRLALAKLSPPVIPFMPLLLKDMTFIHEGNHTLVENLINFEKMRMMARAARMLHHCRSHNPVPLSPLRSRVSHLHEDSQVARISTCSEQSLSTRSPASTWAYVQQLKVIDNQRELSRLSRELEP
# Transient receptor potential cation channel subfamily V member 1 (Homo sapiens), sequence (Q8NER1 whole entry, looked up): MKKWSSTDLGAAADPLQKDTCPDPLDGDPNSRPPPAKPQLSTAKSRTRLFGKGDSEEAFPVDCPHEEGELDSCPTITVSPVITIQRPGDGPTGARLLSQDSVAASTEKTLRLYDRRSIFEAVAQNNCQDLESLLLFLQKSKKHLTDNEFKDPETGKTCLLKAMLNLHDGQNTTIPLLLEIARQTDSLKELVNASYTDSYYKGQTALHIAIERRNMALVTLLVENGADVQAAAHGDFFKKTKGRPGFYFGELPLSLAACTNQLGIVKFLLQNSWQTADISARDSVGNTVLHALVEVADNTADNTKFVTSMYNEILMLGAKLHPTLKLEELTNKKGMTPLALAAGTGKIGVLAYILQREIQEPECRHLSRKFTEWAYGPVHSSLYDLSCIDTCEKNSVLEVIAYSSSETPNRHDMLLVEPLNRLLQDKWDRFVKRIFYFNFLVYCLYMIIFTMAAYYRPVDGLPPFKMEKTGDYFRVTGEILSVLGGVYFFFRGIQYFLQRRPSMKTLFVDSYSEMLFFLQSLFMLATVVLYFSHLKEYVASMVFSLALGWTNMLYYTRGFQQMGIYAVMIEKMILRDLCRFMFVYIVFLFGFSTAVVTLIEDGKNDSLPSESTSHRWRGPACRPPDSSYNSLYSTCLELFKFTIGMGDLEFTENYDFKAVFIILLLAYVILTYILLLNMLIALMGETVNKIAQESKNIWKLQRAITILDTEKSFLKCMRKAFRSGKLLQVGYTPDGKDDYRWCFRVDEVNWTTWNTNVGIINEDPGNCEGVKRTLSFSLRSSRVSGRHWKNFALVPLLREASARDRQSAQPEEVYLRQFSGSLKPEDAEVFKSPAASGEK
smiles,measurement,setting,value
CCNc1ncc2nc(-c3ccccc3)c(=O)n(CCc3ccccc3)c2n1,Potency,[1],1.58 µM (active)
Oc1cc2c(c(Cl)c1O)CCNC[C@H]2c1ccccc1,outcome,[2],inactive
CCNc1ncc2nc(-c3cc(F)cc(F)c3)c(=O)n(-c3ccc(OC)cc3)c2n1,Potency,[1],0.398 µM (active)
COc1ccc(-c2nc3cnc(N4CCN(C)CC4)nc3n(CCC#N)c2=O)cc1,Potency,[1],3.16 µM (active)
CCNc1ncc2nc(-c3cc(F)cc(F)c3)c(=O)n(-c3ccccc3)c2n1,Potency,[1],2.51 µM (active)
O=c1c(-c2cccs2)nc2cnc(Oc3cccc(Cl)c3)nc2n1C[C@H]1CCCO1,Potency,[3],3160 nM (active)
same,Potency,[1],3.16 µM (active)
COc1ccc(-n2c(=O)c(-c3cc(F)cc(F)c3)nc3cnc(N4CCNCC4)nc32)cc1,Potency,[1],3.16 µM (active)
COc1ccc(-c2nc3cnc(N(C)C)nc3n(CCc3ccccc3)c2=O)cc1,Potency,[1],0.794 µM (active)
C=CCc1ccc(OC(=O)c2ccccc2)c(OC)c1,Potency,[4],inactive
same,Potency,[5],inactive
same,"activity change, negative = inhibition",[6],-4.91% [at 12.7 µM] (inactive)
CCCNC(=O)N1N=C(c2ccc(N)cc2)c2cc3c(cc2[C@H]1C)OCO3,outcome,[2],inactive
CN(Cc1ccco1)c1ncnc2ccc(-c3ccc4c(c3)OCO4)cc12,Potency,[7],1.58 µM (active)
same,Potency,[8],0.631 µM (active)
same,Potency,[4],inactive
same,Potency,[5],inactive
same,Potency,[6],13.9 µM (active) and inactive
Cc1cc(C)c(S(=O)(=O)Nc2ccccc2C(F)(F)F)c(C)c1,Potency,[7],6.31 µM (active)
same,outcome,[2],inactive
C/C(=C\COc1cc(=O)[nH]c2ccccc12)CCC(O)C(C)(C)O (centres undefined),outcome,[2],inactive
O=c1ccc2cc(O)c(O)cc2o1,Potency,[1],10 µM (active)
COc1ccccc1CNc1ncnc2ccc(-c3ccccc3C#N)cc12,Potency,[8],7.94 µM (active)
same,Potency,[4],inactive
same,Potency,[5],inactive
same,Potency,[6],inactive
CN=C1N[C@H](c2ccccc2)N(c2ccccc2)S1,outcome,[2],inactive
CC(C)CN1CCCC2(CCN(C(=O)c3ccco3)CC2)C1,Potency,[3],inactive
COc1ccc2[nH]cc(CCNc3ncnc4ccc(-c5ccc6c(c5)OCO6)cc34)c2c1,Potency,[3],126 nM (active)
same,Potency,[7],2.51 µM (active)
same,Potency,[8],1.58 µM (active)
same,Potency,[4],inactive
same,Potency,[5],inactive
same,Potency,[6],inactive
O=[N+]([O-])c1cccc2c[nH]nc12,outcome,[2],inactive
COc1ccc2[nH]cc(CCNc3ncnc4ccc(-c5ccccc5C#N)cc34)c2c1,Potency,[3],316 nM (active)
same,Potency,[7],7.94 µM (active)
same,Potency,[8],2 µM (active)
same,Potency,[4],inactive
same,Potency,[5],inactive
same,Potency,[6],inactive
COc1ccc2[nH]cc(CCNc3nc(-c4ccc(C(=O)N(C)C)cc4)nc4ccccc34)c2c1,Potency,[8],3.16 µM (active)
NC(Cc1ccc(O)c(O)c1)C(=O)O (centres undefined),Potency,[4],1.4 µM (active)
same,Potency,[5],inactive
same,Potency,[6],44.1 µM (active)
N[C@H](Cn1ccc(=O)c(O)c1)C(=O)O,outcome,[2],inactive
N[C@@H](C(=O)O)c1ccc(O)c(C(=O)O)c1,Potency,[3],inactive
same,outcome,[2],inactive
COc1cc2ccc(=O)oc2cc1O,Potency,[3],inactive
same,Potency,[7],inactive
same,Potency,[8],inactive
same,outcome,[2],inactive
same,Potency,[4],inactive
same,Potency,[5],inactive
same,Potency,[6],inactive
COc1cc2c(cc1OC)C(=O)Cc1ccc3c(c1CN(C)CC2)OCO3,Potency,[3],inactive
same,Potency,[7],0.0251 µM (active)
same,Potency,[8],10 µM (active)
same,outcome,[2],inactive
CC[C@@]12CCCN3CCc4c(n(c5ccccc45)[C@](O)(C(=O)OC)C1)[C@H]32,Potency,[3],inactive
same,Potency,[7],0.251 µM (active)
same,Potency,[8],inactive
same,outcome,[2],inactive
CCCC[P+](CCCC)(CCCC)Cc1ccc(NC(=O)[C@@H](Cc2ccc3ccccc3c2)NC(=NC2CCCCC2)NC2CCCCC2)cc1,outcome,[2],inactive
COc1cccc(-c2cc(NCCc3c[nH]c4ccc(OC)cc34)ncn2)c1,Potency,[8],0.501 µM (active)
same,Potency,[4],inactive
same,Potency,[5],inactive
same,Potency,[6],inactive
Cc1[nH]ccc2c1[nH]c1cc(=O)ccc12,outcome,[2],inactive
Cc1ccccc1-c1ccc2ncnc(N(C)C)c2c1,Potency,[8],7.94 µM (active)
same,Potency,[4],inactive
same,Potency,[5],inactive
same,Potency,[6],inactive
CCCCCCCNS(=O)(=O)c1cccc2c(Cl)cccc12,Potency,[8],0.126 µM (active)
same,outcome,[2],inactive
COc1c(-c2ccc(O)c(O)c2)oc2cc(O)cc(O)c2c1=O,Potency,[3],inactive
C=C[C@](C)(O)CCC1C(=C)CC(OC(C)=O)C2C(C)(C)CCCC12C (some centres undefined),Potency,[5],inactive
same,Potency,[6],11.1 µM (active)
CN1CCc2c(cc(O)c(O)c2Cl)C(c2cccc(Cl)c2)C1 (centres undefined),outcome,[9],inactive
same,outcome,[10],inactive
same,Potency,[11],3.55 µM (active)
same,Potency,[12],11.2 µM (active)
same,Potency,[13],5.01 µM (active)
same,Potency,[14],8.91 µM (active)
same,outcome,[15],inactive
same,Potency,[16],39.8 µM (active)
same,outcome,[17],inactive
same,activation,[18],0.0625% (inactive)
same,outcome,[19],inactive
same,Potency,[20],12.6 µM (active)
CN1CCN(c2ncncc2-c2ccc(N(C)C)cc2)CC1,"activity change, negative = inhibition",[3],36.5% [at 2.29 µM] (inactive)
Nc1ncnc2c1ncn2[C@@H]1O[C@H](COP(=O)(O)OP(=O)(O)OP(=O)(O)OP(=O)(O)OC[C@@H]2O[C@H](n3cnc4c(N)ncnc43)[C@@H](O)[C@@H]2O)[C@H](O)[C@H]1O,outcome,[9],inactive
same,outcome,[10],inactive
same,Potency,[12],inactive
same,outcome,[15],inactive
same,Potency,[16],inactive
same,outcome,[17],inactive
same,activation,[18],13.9% (inactive)
same,Potency,[20],inactive
CC#C[C@]1(O)CC[C@H]2C3CCC4=CC(=O)CCC4=C3[C@@H](c3ccc(N(C)C)cc3)C[C@@]21C (some centres undefined),outcome,[9],inactive
same,outcome,[10],inactive
same,Potency,[11],10 µM (active)
same,Potency,[13],5.01 µM (active)
same,Potency,[14],12.6 µM (active)
same,outcome,[15],inactive
same,Potency,[16],15.8 µM (active)
same,outcome,[17],inactive
same,activation,[18],28.5% (inactive)
same,outcome,[19],inactive
